From PubChem BioAssay
Shown is part of a subset that was picked to be rich in hits.
RMI FANCM FP = inhibitors of human RMI core complex binding to FANCM MM2 | FP signal (polarization) at 33 µM | actives 0.58% (n = 70,000) | Fluorescence polarization, RMI core complex with F-MM2 peptide; active compounds read low; in the data active means FP signal below about 40
Of the large screens only hits and unclear results are named; the others gave an inactive call; ! = a repeat was not active.

CCOC(=O)c1c(-c2ccccc2)oc2c1cc(NS(=O)(=O)c1ccc(C)cc1C)c1ccccc12	none
O=S(=O)(c1ccc(-c2nc(-c3ccc(Cl)cc3)cs2)cc1)N1CCOCC1	none
CC(C)N1CCc2c(sc(NC(=O)CCS(=O)(=O)c3ccc(Cl)cc3)c2C(N)=O)C1	none
CCOC(=O)N1CCc2c(sc(NC(=O)CS(=O)(=O)c3ccccc3)c2C#N)C1	none
O=C(NCCn1ncc2c(=O)n(Cc3ccc(Br)cc3)cnc21)c1ccc(F)cc1	none
O=C(Cc1ccc(Cl)cc1)NCCOc1ccccc1	none
COC(=O)c1ccc(C(=O)N(CCCN(C)C)c2nc3c(C)cccc3s2)cc1	none
CCCN1CCCc2cc(CCNS(C)(=O)=O)ccc21	RMI FANCM FP 24
Cc1ccccc1Cn1cnc2c(cnn2CCNC(=O)COc2ccc(F)cc2)c1=O	none
CCOC(=O)c1oc2nc3c(c(-c4cccnc4)c2c1N)CCc1ccccc1-3	RMI FANCM FP 37
COCCNC(=O)C(=O)NCC(c1ccc(N(C)C)cc1)N1CCN(C)CC1 (stereo unspecified)	none
Cc1ccc(C(C)C)cc2c(C)ccc1-2	none
CCOC(=O)CNC(c1ccccc1)c1cc(Br)ccc1NC(=O)c1ccccc1 (stereo unspecified)	none
COc1ccc(OC)c(S(=O)(=O)Nc2cc3c4c(c2)CCC(=O)N4CCC3)c1	none
Nc1ncnc(Cl)c1N	RMI FANCM FP 17
Nc1ccc2c(c1)CN(C(=O)c1cccs1)CC2	none
N#Cc1c(NC(=O)c2cccc(N3C(=O)CCC3=O)c2)sc2c1CCCC2	none
O=C(Cn1cnc2c(cnn2-c2cccc(Cl)c2)c1=O)Nc1ccc2c(c1)OCCO2	none
Cc1ccc2c(CC(=O)NCCCN3CCCC3=O)cc(=O)oc2c1	none
CN(C)c1ccc(/C=C/C#N)cc1	none
OC(c1ccccc1)c1nc2ccccc2[nH]1 (stereo unspecified)	none
CCOC(=O)C(NC(=O)c1ccccc1Cl)(Nc1ccccn1)C(F)(F)F (stereo unspecified)	none
Cc1ccc2c(c1)Cc1c(nc(-c3ccccc3)nc1SCC(=O)Nc1cccc(C(=O)O)c1)O2	RMI FANCM FP 14
Cc1nn(C(C)(C)C)c(OC(=O)c2c(-c3ccccc3Cl)noc2C)c1Sc1ccc(Cl)cc1	none
O=C(Cc1cccc2ccccc12)NCC1CCN(Cc2cccs2)CC1	none
CCC(C)(C)C1CCc2oc3c(cc(NS(=O)(=O)c4cccc([N+](=O)[O-])c4)c4ccccc43)c2C1 (stereo unspecified)	RMI FANCM FP 32!
O=S(=O)(c1cccc(Cl)c1)N1CCN(c2ccc(-c3ccco3)nn2)CC1	none
CC(=O)ON1C(=O)c2cccc3cccc(c23)C1=O	none
CCOC(=O)c1ccc(N2CCOCC2)c(NS(=O)(=O)c2ccccc2[N+](=O)[O-])c1	none
COc1ccccc1C(=O)NNC(=O)c1cccn(Cc2ccc(Cl)c(Cl)c2)c1=O	none
NS(=O)(=O)c1ccc(NC(=O)C2CCN(c3ccc(-c4ccccc4)nn3)CC2)cc1	none
O=C1NC(=S)/C(=C/c2cccnc2)S1	RMI FANCM FP -19
CCC(=O)c1ccc(OCC(O)CNC2CCCCCC2)cc1 (stereo unspecified)	none
Cc1ccc(-c2nc3c(c(SCC(=O)Nc4cccc(C(=O)O)c4)n2)Cc2ccccc2O3)cc1	none
Cc1nn2c(N)csc2nc1=O	RMI FANCM FP 19
CCOC(=O)c1c(NC(=O)CCS(=O)(=O)c2ccc(Cl)cc2)sc2c1CCN(C(C)=O)C2	none
O=C(O)c1ccccc1Nc1ccccc1	none
CC(C)NC(=O)C(=O)NCC1CCN(C(C)C)CC1	none
CN(C)c1ccc(C(=O)N/N=C\c2cc(Cl)cc(Cl)c2O)cc1	none
Clc1cc(Cl)cc(C=NCc2ccccc2)c1	RMI FANCM FP 21
CCCN1CCCc2cc(CCNC(=O)C(=O)NC(C)C)ccc21	none
Cc1ccc(Cl)c2sc(NCCN3CCOCC3)nc12	none
Cc1csc(NC(=O)CCCSc2ccc(NC(=O)c3ccc(F)cc3)nn2)n1	none
CCOC(=O)N1CCc2c(sc(NC(=O)CCS(=O)(=O)c3ccccc3)c2C(N)=O)C1	none
CC(=O)Nn1cnc2c(cnn2-c2ccc(F)cc2)c1=O	none
COC(=O)c1sc2ccccc2c1NC(=O)c1ccc(Cl)s1	none
CCc1cc(Cl)c(OC)c(C(=O)NC[C@@H]2CCCN2CC)c1O	none
CC(=O)N1CCc2c(sc(NC(=O)CCSc3ccc(C)cc3)c2C(N)=O)C1	none
CCN(CC)CCN(C(=O)c1ccccc1OC)c1nc2c(OC)cccc2s1	none
N#Cc1ccc2nc(C(O)C(O)c3nc4ccc(C#N)cc4[nH]3)[nH]c2c1 (stereo unspecified)	RMI FANCM FP 29
CCS(=O)(=O)c1ccc(-c2ccc(NC(=O)C3c4ccccc4Oc4ccccc43)cc2)nn1	none
CC(C)(C)CC(=O)NCCCS(=O)(=O)N1CCN(c2ccc(F)cc2)CC1	none
Cc1ccc(-c2ccc(N3CCN(C(=O)c4ccc5ccccc5n4)CC3)nn2)cc1	none
CC(=O)OC1C([N+]2(C)CCCCC2)C[C@H]2C3CC[C@H]4C[C@H](OC(C)=O)C([N+]5(C)CCCCC5)CC4(C)[C@H]3CCC12C (stereo partly specified)	RMI FANCM FP -9
COc1cccc(CSc2nc(CC(=O)Nc3nnc(C)s3)cc(=O)[nH]2)c1	RMI FANCM FP 34
Cc1cccc(-c2nc3scc(CCN)n3n2)c1	none
O=C(Nc1nc2c(s1)Cc1ccccc1-2)c1ccc2ncsc2c1	none
Cc1cc(C)c2sc(=NC(=O)c3cccc([N+](=O)[O-])c3)n(C)c2c1	none
O=C(N/N=C\c1cc(Cl)cc(Cl)c1O)c1ccncc1	none
CN(C)c1nc(=S)ss1	none
Cc1ccc(S(=O)(=O)CCC(=O)Nc2sc3c(c2C(N)=O)CCC(C)C3)cc1 (stereo unspecified)	none
CC(=O)O[C@H]1C[C@@H]2CC[C@@H]3[C@H](CC[C@@]4(C)[C@H]3C[C@H]([N+]3(C)CCCCC3)[C@@H]4OC(C)=O)[C@@]2(C)C[C@@H]1N1CCCCC1	none
CCOC(=O)c1c(C)oc2c1c(C=NC1CC(C)(C)NC(C)(C)C1)c(O)c1ccccc12	RMI FANCM FP 8
Cc1c(S(=O)(=O)c2ccc(Cl)cc2)csc1C(=O)NNc1cccc(Cl)c1	none
Nc1ccc(Oc2cccnc2)nc1	RMI FANCM FP -6
Cc1cc(Nc2ccc(N(C)C)cc2)c2ccc(C(F)(F)F)cc2n1	RMI FANCM FP 19
Cc1ccc(S(=O)(=O)CC(=O)Nc2sc3c(c2C(N)=O)CCN(C(C)C)C3)cc1	none
O=C(CC1CCCCN1S(=O)(=O)c1ccc(F)cc1)Nc1ccccc1Cl (stereo unspecified)	none
COc1ccc(Cl)cc1S(=O)(=O)NCC(c1ccc2c(c1)CCN2C)N(C)C (stereo unspecified)	none
O=C(NCCOc1ccc(-c2ccc(F)cc2)nn1)c1ccccc1[N+](=O)[O-]	none
CC(=O)Nc1nnc(-c2ccc3c(c2)OCO3)o1	none
CC(/C=C1\SC(=O)NC1=S)=C\c1ccccc1	none
Cc1ccc(C)c(S(=O)(=O)N=C2C=C(SCC(=O)O)C(=O)c3ccccc32)c1	none
Cc1ccc(-n2ncc3c(C)nn(CC#N)c(=O)c32)c(C)c1	none
COc1ccc(S(=O)(=O)NCc2ccco2)cc1C(=O)O	RMI FANCM FP 1
C[C@]12CC[C@@H](O)CC1CCC1C2CC[C@](C)(C(=O)O)C1/C=C1/Nc2ccccc2C1=O (stereo partly specified)	none
OC(c1nc2ccccc2[nH]1)C(O)c1nc2ccccc2[nH]1 (stereo unspecified)	none
O=C(O)CCN1C(=O)/C(=C\c2cccnc2)SC1=S	none
CCCN(CCC)S(=O)(=O)c1ccc(C(=O)Nc2cccc3c(NC(=O)c4ccc(S(=O)(=O)N(CCC)CCC)cc4)cccc23)cc1	none
Cn1nc2c(c1NC(=O)/C=C/c1cccs1)CCC2	RMI FANCM FP 37
CCOC(=O)c1c(C)oc2c1c(C=NC(C)c1ccccc1)c(O)c1ccccc12 (stereo unspecified)	none
CCN1CCCc2cc(CCNC(=O)c3ccc(OC)c(OC)c3)ccc21	none
O=C(O)c1cc(O)c2c(c1)[C@@H]([C@@H]1c3cc(C(=O)O)cc(O)c3C(=O)c3c(O[C@H]4O[C@H](CO)[C@@H](O)[C@H](O)[C@H]4O)cccc31)c1cccc(O[C@H]3O[C@H](CO)[C@@H](O)[C@H](O)[C@H]3O)c1C2=O	RMI FANCM FP 34
